Among the data in PubChem BioAssay (Tox21) are Potency and outcome values, retold here.

“And” between values parts separate entries of the source, which are not always exact repeats. Identical values can stand only once. Inconclusive results are not listed. The source made the active and inactive calls. Unless noted, calls come from the whole dose curve; as a rule, active = well fitted curve in the direction sought with a large enough effect in the repeat runs; inconclusive = weak or mixed curves; inactive = no such curve, though single readings can be large; an effect the other way counts as inactive or inconclusive.

The nature of assay [1]: qHTS assay to identify small molecule antagonists of the glucocorticoid receptor (GR) signaling pathway - cell viability counter screen (AID 720693). Note: nearly all actives have a fitted effect of over 55% in size.
Assay [2] is described as follows: qHTS assay for identifying genotoxic compounds that show differential cytotoxicity against isogenic chicken DT40 cell lines with known DNA damage response pathways - wild type cell line (AID 743012). Note: nearly all actives have a fitted effect of over 60% in size. Note: potency is the fitted concentration of half-maximal effect. A digest of the protocol: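 Wild type DT40, 300 cells/well, ~0.5 h settle at 37 C/5% CO2; compounds in DMSO added by pintool; 40 h at 37 C/5% CO2; CellTiter-Glo, 30 min RT; luminescence.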

Assay [3] is described as follows: qHTS assay for identifying genotoxic compounds that show differential cytotoxicity against isogenic chicken DT40 cell lines with known DNA damage response pathways - Rev3 mutant cell line (AID 743014). Note: nearly all actives have a fitted effect of over 55% in size. Note: potency is the fitted concentration of half-maximal effect.
Assay [4] is described as follows: qHTS assay for identifying genotoxic compounds that show differential cytotoxicity against isogenic chicken DT40 cell lines with known DNA damage response pathways - Rad54/Ku70 mutant cell line (AID 743015). Note: nearly all actives have a fitted effect of over 60% in size. Note: potency is the fitted concentration of half-maximal effect.
Assay [5] is described as follows: qHTS assay to identify small molecule antagonists of the androgen receptor (AR) signaling pathway - cell viability counter screen (AID 743033; note: nearly all actives have a fitted effect of over 45% in size).
Assay [6] is described as follows: qHTS assay to identify small molecule antagonists of the androgen receptor (AR) signaling pathway using the MDA cell line - cell viability counter screen (AID 743041; note: nearly all actives have a fitted effect of over 45% in size). A digest of the protocol:
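MDA-kb2 AR-luc human breast carcinoma cells (MMTV-luciferase, AR/GR responsive) were treated with compounds plus R1881 agonist for 16 h at 37 °C. Viability was read as CellTiter-Fluor fluorescence in the same wells as the reporter assay.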

Assay [7] addresses Androgen receptor (Homo sapiens) (UniProt P10275). Description: qHTS assay to identify small molecule antagonists of the androgen receptor (AR) signaling pathway (AID 743035; active = well fitted inhibition curve with a large enough effect in the signal ratio in the repeat runs, not every such curve was filed as active; the % refers to the signal ratio). A digest of the protocol:
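Fluorescence from a beta-lactamase FRET substrate (LiveBLAzer B/G, 2 h, room temperature) measured inhibition of R1881-stimulated signaling in GeneBLAzer AR-UAS-bla HEK293 cells exposed to compound for 16 h at 37C.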

The target is the same in assay [8]. Description: qHTS assay to identify small molecule agonists of the androgen receptor (AR) signaling pathway using the MDA cell line (AID 743040; note: nearly all actives have a fitted effect of over 20% in size). In outline:
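MDA-kb2 breast carcinoma cells stably carrying an MMTV-driven luciferase reporter (AR- and GR-responsive) were seeded and held 5 h at 37C, 0% CO2, then exposed to compounds in DMSO for 16 h. Luminescence was read 30 min after ONE-Glo addition.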

Assay [9] shares this target. As to the kind of experiment: qHTS assay to identify small molecule antagonists of the androgen receptor (AR) signaling pathway using the MDA cell line (AID 743042; note: nearly all actives have a fitted effect of over 55% in size). In outline: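 MDA-kb2 cells (human breast carcinoma, stably carrying an MMTV-luciferase reporter responsive to AR and GR) were plated at 3,000 cells/well and preincubated 5 hr at 37C, then given compound plus R1881 agonist for 16 h. ONE-Glo luminescence was read.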

For assay [10] the target is unchanged. As to the kind of experiment: qHTS assay to identify small molecule agonists of the androgen receptor (AR) signaling pathway (AID 743036; active = well fitted activation curve with a large enough effect in the signal ratio in the repeat runs, with a control signal flat, not every such curve was filed as active; the % refers to the signal ratio). In outline:
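AR-bla HEK293 cells, 2,000/well; 4 h preincubation 37C/5% CO2; compound (DMSO) 16 h at 37C; LiveBLAzer B/G FRET substrate 2 h RT; fluorescence intensity read-out.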

Sequence of Androgen receptor (Homo sapiens) (P10275 whole entry, looked up): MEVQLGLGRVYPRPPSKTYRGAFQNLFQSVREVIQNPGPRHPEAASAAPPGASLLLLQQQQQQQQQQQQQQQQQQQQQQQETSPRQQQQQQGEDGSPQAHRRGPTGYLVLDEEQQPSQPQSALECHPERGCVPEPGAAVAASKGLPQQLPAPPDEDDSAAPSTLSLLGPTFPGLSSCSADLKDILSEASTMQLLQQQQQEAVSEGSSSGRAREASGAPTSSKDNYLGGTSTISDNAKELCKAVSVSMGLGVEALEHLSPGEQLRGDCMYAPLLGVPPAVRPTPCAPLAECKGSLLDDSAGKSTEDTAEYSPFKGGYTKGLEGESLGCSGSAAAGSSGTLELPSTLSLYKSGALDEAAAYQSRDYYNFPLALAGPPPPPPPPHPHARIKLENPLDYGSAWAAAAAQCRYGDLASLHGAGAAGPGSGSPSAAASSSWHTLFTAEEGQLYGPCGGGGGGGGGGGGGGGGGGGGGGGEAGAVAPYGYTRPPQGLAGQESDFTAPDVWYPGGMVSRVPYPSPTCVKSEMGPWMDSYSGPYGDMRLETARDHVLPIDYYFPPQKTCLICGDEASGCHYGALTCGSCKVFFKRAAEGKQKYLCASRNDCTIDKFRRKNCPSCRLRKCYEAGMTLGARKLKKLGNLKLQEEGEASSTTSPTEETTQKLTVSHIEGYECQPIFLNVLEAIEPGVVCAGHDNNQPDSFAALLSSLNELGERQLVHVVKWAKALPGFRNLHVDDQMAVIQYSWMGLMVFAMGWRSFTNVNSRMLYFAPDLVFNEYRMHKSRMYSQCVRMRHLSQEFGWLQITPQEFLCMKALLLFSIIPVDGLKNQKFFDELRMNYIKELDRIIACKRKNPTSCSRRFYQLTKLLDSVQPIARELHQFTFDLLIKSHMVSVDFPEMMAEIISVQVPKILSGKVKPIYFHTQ

On to `C[Si](C)O[Si](C)(C)O[Si](C)(C)O[Si](C)C`, for which the Potency result in [1], in [2], in assay [3], in assay [4], in assay [5] and in [6] was “inactive” each time.

Take `COc1ccc(OC)c(OC)c1`: the Potency entry in [1], in assay [2], in assay [3], in assay [4], in [5] and in assay [6] was “inactive” each time.

`CCCCCCCCCCCCCCCBr`: the Potency result in assay [1], in assay [2], in [3], in assay [4], in [5] and in [6] was “inactive” each time.

Take `CC(O)C1CCCCC1` (configuration not stated): the Potency result in assay [1], in [2], in assay [3], in assay [4], in [5] and in [6] was “inactive” throughout.

As for `CC(Cc1cccc(C(F)(F)F)c1)NCCOC(=O)c1ccccc1` (configuration not stated), in [1], the Potency result was “inactive”. Also, the results for the Potency in assay [2], in [3] and in [4] were 18.8 µM (active), 23.7 µM (active) and 26.6 µM (active), respectively.

For the compound `CCCCCCCCCO`, in assay [1], the Potency entry is “inactive”.

As to `COCCOCCOCCOCCOC`, the Potency entry in assay [1], in assay [2], in [3], in assay [4], in assay [5] and in assay [7] was “inactive” each time. Also, the Potency result in assay [8], in [6] and in assay [9] was “inactive” in each case.

As for `CN1CCC(OC(c2ccccc2)c2ccccc2)CC1`, the Potency entry in assay [1], in assay [5] and in [6] was “inactive” throughout. The Potency in assay [2] was 11.4 µM (active); in assay [3], 12.7 µM (active); in [4], 11.4 µM (active).

As for `Cc1ccc(C(C)c2ccc(C)c(C)c2)cc1C`, the Potency result in [1], in assay [2], in assay [3], in assay [4], in assay [5] and in [6] was “inactive” throughout.

`Cc1ccc2c(ccc3ccccc32)c1`: the Potency result in assay [1], in assay [2], in assay [3], in assay [4], in assay [5] and in assay [6] was “inactive” in each case.

For `O=C(CC(=O)c1ccccc1)c1ccccc1`, the Potency result in assay [1], in assay [5] and in [6] was “inactive” in each case. Moreover, the Potency was 36.9 µM (active) in assay [2], 26.2 µM (active) in [3] and 23.3 µM (active) in assay [4].

In the case of `CCN(CC)CCOc1ccc2c(c1)C(=O)c1cc(OCCN(CC)CC)ccc1-2`, the Potency entry in assay [1], in assay [5] and in assay [6] was “inactive” throughout. Besides, the Potency is 5.31 µM (active) in assay [2], 2.66 µM (active) in [3] and 5.96 µM (active) in assay [4].

For `C=C(C)C(=O)OC(C)C`, the Potency entry in assay [1], in [2], in assay [3], in [4], in assay [5] and in assay [7] was “inactive” each time. The Potency entry in [8], in [6] and in assay [9] was “inactive” each time. The outcome in assay [10] was inactive.

Take `Nc1nc(CC(=O)O)cs1`: the Potency entry in assay [1], in assay [2], in assay [3], in assay [4], in [5] and in assay [6] was “inactive” throughout.

As to `C1CCC2OC2C1` (configuration not stated), the Potency entry in assay [1], in [2], in assay [3], in assay [4], in assay [5] and in assay [7] was “inactive” each time. Further, the Potency result in assay [8], in assay [6] and in [9] was “inactive” throughout. Also, in assay [10], the call was inactive.

Take `SC1CCCC1`: the Potency result in assay [1], in [2], in assay [3], in [4], in assay [5] and in assay [6] was “inactive” each time.

On to `NC(=S)N/N=C/c1cccnc1`, for which the Potency result in assay [1], in assay [2], in assay [3], in assay [4], in assay [5] and in assay [7] was “inactive” each time. Also, the Potency entry in [8], in assay [6] and in assay [9] was “inactive” throughout. Also, in [10], the outcome was inactive.

With `Cc1ccc(C(=O)C(C)CN2CCCCC2)cc1` (configuration not stated), the Potency result in assay [1], in assay [5] and in assay [6] was “inactive” throughout. Further, the Potency in assay [2] was 23.7 µM (active) and 26.6 µM (active); in [3], 29.8 µM (active); in assay [4] it was 26.6 µM (active).

Turning to `Cn1c(=O)c2c(ncn2CC(O)CO)n(C)c1=O` (configuration not stated), the Potency result in [1], in assay [2], in assay [3], in assay [4], in [5] and in [6] was “inactive” in each case.

Turning to `c1ccc(OCc2ccc(CCCN3CCOCC3)cc2)cc1`, the Potency entry in [1], in assay [5] and in assay [8] was “inactive” each time. Further, the Potency in assay [2] is 0.531 µM (active); in assay [3] it was 0.168 µM (active); in assay [4] it was 0.596 µM (active). The compound was called inactive in assay [10].

As to `CCCCOC(O)CC` (configuration not stated), the Potency result in assay [1], in assay [2], in [3], in assay [4], in assay [5] and in assay [8] was “inactive” each time. Moreover, the Potency entry in assay [6] and in [9] was “inactive” throughout. Besides, the compound was called inactive in [10].

As for `CC1CCc2cc(F)cc3c(=O)c(C(=O)O)cn1c23` (configuration not stated), the Potency entry in assay [1], in assay [2], in assay [3], in assay [4], in [5] and in assay [6] was “inactive” in each case.

On to `N#CCc1cccc(C(F)(F)F)c1`, for which the Potency result in assay [1], in [2], in [3], in assay [4], in assay [5] and in [6] was “inactive” in each case.

For the compound `O=S1(=O)c2cccc3cccc(c23)N1CCCN1CCN(c2ccc(F)cc2)CC1`, in assay [1], the Potency entry was “inactive”. For the same compound, the results for the Potency in assay [2], in assay [3] and in assay [4] were 18.8 µM (active), 23.7 µM (active) and 23.7 µM (active), respectively.

Take `CCN(CC)C(C)=O`: the Potency result in assay [1], in assay [2], in [3], in [4], in assay [5] and in [6] was “inactive” each time.

In the case of `O=C1CCCCCO1`, the Potency result in [1], in assay [2], in [3], in assay [4], in assay [5] and in assay [6] was “inactive” throughout.

In the case of `N[C@H]1C(O)O[C@H](CO)[C@H](O)[C@@H]1O` (some centres not stated), the Potency entry in assay [1], in assay [2], in assay [3], in assay [4], in assay [5] and in [7] was “inactive” throughout. The Potency result in assay [8], in assay [6] and in assay [9] was “inactive” in each case. Besides, in assay [10], the call was inactive.

Turning to `O=C(NN1CCCC1)NS(=O)(=O)c1ccc(Cl)cc1`, the Potency entry in [1], in assay [2], in assay [3], in [4], in assay [5] and in assay [6] was “inactive” throughout.
